Assay results published in ChEMBL document CHEMBL1201862, “PubChem BioAssay data set” (2004).
In all, about 55,000 sequences went through this assay and about 3,800 (6.9%) were called active. Cut-off read from the data, not from the text of the source: active = GI50 up to about 1.1 µM and inactive = higher. The list is a sample of the results. Measured potencies and affinities stand elsewhere.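 Grown in 96-well plates, cells were treated for 48 hours with each compound at five concentrations. Insufficient inhibition: endpoint recorded as highest concentration tested. GI50 marks 50% less growth.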

These substances were tested on CAKI-1 (assay: NCI tumour cell line growth inhibition, 48 h).
Substance “[Bis(aminomethyl)pentamethylenesilane]dichloropaltinum(II), CHEMBL2146202” has a GI50 of 2.26 µM. For “[Bis(aminomethyl)tetramethylenesilane]tetrachloropaltinum(IV), CHEMBL2146189”, the GI50 was 5.92 µM. Substance “[Bis(aminomethyl)diethylsilane]tetrachloroplatinum(IV), CHEMBL2146203” has a GI50 of 4.06 µM. With “[Bis(aminomethyl)ethylmethylsilane]tetrachloroplatinum(IV), CHEMBL2146192” the GI50 was 1.19 µM. With CISPLATIN, CHEMBL11359 the GI50 was 1.99 µM. “[Bis(aminomethyl)dimethylsilane]tetrachloroplatinum(IV), CHEMBL2146190” showed a GI50 of 4.05 µM. With “[Bis(aminomethyl)dimethylsilane]dichloroplatinum (II), CHEMBL2146201” the GI50 was 12 µM. With “[Bis(aminomethyl)pentamethylenesilane]tetrachloropaltinum(IV), CHEMBL2146204” the GI50 was 2.14 µM. For “mu-(1,7-nanodiamine-N,N')bis-(cis-aminedichloroplatimum (II)), CHEMBL2146215”, the GI50 was 50.6 µM. Substance “[Bis(aminomethyl)tetramethylenesilane]dichloropaltinum(II), CHEMBL2146205” has a GI50 of 13.6 µM. “cis-Bis[[(trimethylsilyl)methyl]amino]tetrachloroplatinum(IV), CHEMBL2146191” was tested, and the GI50 was 11.9 µM.
